The results in this text go back to PubChem BioAssay (NCATS).

Records with an inconclusive call do not appear. The source made the active and inactive calls. Calls follow the shape of the dose curve; as a rule, active = well fitted curve in the direction sought with a large enough effect; inconclusive = small, poorly fitted or top-dose-only effect, or another doubt; inactive = no such curve, though single readings can be large; an effect the other way counts as inactive or inconclusive.

The test system of assay [1] is Zika virus NS2B-NS3 protease. Kind of assay: Primary screen GU AMC qHTS for Zika virus inhibitors (AID 1347154). Also: nearly all actives have a fitted effect of over 70% in size. Also: potency is read from the fitted curve at half-maximal effect. A digest of the protocol:
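Unlinked Zika NS2B hydrophilic domain–NS3 protease complex at 25 nM in 10 mM Tris-HCl pH 8.0, 0.01% Tween 20, with an AMC peptide substrate. Fluorescence change (340/450 nm) over 15 min at room temperature, normalized to controls, fitted to 4-parameter Hill.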

In assay [2] the target is Furin (Homo sapiens) (UniProt P09958). Kind of assay: Furin counterscreen qHTS for Zika virus inhibitors (AID 1347149). Also: nearly all actives have a fitted effect of over 70% in size. Also: potency is read from the fitted curve at half-maximal effect. The gist of the method:
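Fluorogenic cleavage of BOC-RVRR-AMC (2 microM final, Km ~15 µM) was monitored (ex 340, em 450 nm) at 37C after 15 min RT preincubation of 5 nM furin with compounds in HEPES pH 7.0 buffer with CaCl2 and Triton X-100. Percent inhibition was fitted to a 4-parameter Hill curve.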

The subject of assay [3] is Zika virus NS2B-NS3 protease (unlinked complex). Kind of assay: Confirmatory screen GU AMC qHTS for Zika virus inhibitors (AID 1347153). Also: nearly all actives have a fitted effect of over 70% in size.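 As to Potency: enzyme at 25 nM with substrate at 10 µM below its Km of 18.3 µM; potency is read from the fitted curve at half-maximal effect.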 The gist of the method: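 Unlinked NS2B-NS3 complex (25 nM) in 10 mM Tris-HCl pH 8.0, 0.01% Tween 20 preincubated 15 min with compound, then 10 microM Bz-Nle-KRR-AMC (Km 18.3 µM). Fluorescence change over 15 min, normalized, Hill-fitted.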
Background: Quantitative high-throughput screening tests each substance at several concentrations.

A short description of assay [4]: Vero cells viability qHTS for Zika virus inhibitors (AID 1347167). The gist of the method:
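Cells seeded at 2.5 x 10^5 cells/mL in DMEM with 4% FBS and attached overnight at 37 degrees C, then exposed to compound for 24 to 48 hours. Viability read as ATP content by CellTiter Glo luminescence.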

Assay [5] deals with N-terminal Xaa-Pro-Lys N-methyltransferase 1 (Homo sapiens) (UniProt Q9BV86). The assay can be described thus: qHTS Assay for Inhibitors of N-terminal methyltransferase 1 (NTMT1): LOPAC validation of the NTMT1 SAHH-coupled ThioGlo3 Assay (AID 1347143).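 Also: SAH from peptide methylation measured as thiol fluorescence via SAHH coupling and ThioGlo3; nearly all actives have a fitted effect of over 70% in size.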 The gist of the method: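 Recombinant human NTMT1 (125nM) was pre-incubated 1 min at room temperature with compounds over a concentration range, then a mix of 100uM SAM, 10uM SAHH and 15uM ThioGlo3 (concentrations in added reagent) was added. ThioGlo3 fluorescence (ex 340/em 450nm) after 30 min was normalized to the initial reading.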
N-terminal Xaa-Pro-Lys N-methyltransferase 1 (Homo sapiens), sequence (Q9BV86 whole entry, looked up): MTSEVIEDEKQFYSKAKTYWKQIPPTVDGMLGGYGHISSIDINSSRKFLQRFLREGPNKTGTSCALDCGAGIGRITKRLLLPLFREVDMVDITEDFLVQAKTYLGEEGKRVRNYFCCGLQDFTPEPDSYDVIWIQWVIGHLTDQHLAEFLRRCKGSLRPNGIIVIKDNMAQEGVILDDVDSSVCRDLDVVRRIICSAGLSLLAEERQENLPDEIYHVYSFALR

The target in assay [6] is Lysine-specific demethylase 5B (Homo sapiens) (UniProt Q9UGL1). The assay can be described thus: Optimization screen for KDM5B Histone Demethylases FDH coupled qHTS against the LOPAC library (AID 1347166). The gist of the method:
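KDM5BDeltaAP (200nM final) preincubated 10 min with compound, then 12.5uM H3K4Me3, 25uM a-ketoglutarate, ascorbate, Fe(II), NAD+ and FDH added; 50mM HEPES pH 7.5, 0.01% Tween-20. NADH fluorescence (340/450 nm) change over 30 min, room temperature.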

Assay [7] can be described thus: qHTS to identify inhibitors of the type 1 interferon - major histocompatibility complex class I in skeletal muscle: primary screen against the NCATS LOPAC collection (AID 1347405).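 Also: lytic HiBiT luminescence reporting HLA-B protein level.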 A digest of the protocol:
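Cells: C25cl48 human myoblasts, HiBiT-tagged HLA-B*08:01, stimulated with IFN-beta 4.0 ng/ml. Compounds are titrated 1:4.3 over 7 points from 46 uM final and incubated 24 hrs; endogenous MHC class I is quantified by HiBiT lytic luminescence.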

The nature of assay [8]: qHTS to identify inhibitors of the type 1 interferon - major histocompatibility complex class I in skeletal muscle: primary screen against the NCATS Pharmaceutical Collection (AID 1347407).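 Also: luminescence of HiBiT knocked into endogenous HLA-B as interferon-induced MHC class I level.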 A digest of the protocol:
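Immortalized human myoblasts (C25cl48) with HiBiT knocked into endogenous HLA-B*08:01 were stimulated with 4.0 ng/ml IFN-beta and treated with compounds ([…] top 46 uM) for 24 hrs at 37 C. HiBiT lytic luminescence read.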

Assay [9] in a line: qHTS for inhibitors of adenylyl cyclases using a fission yeast platform: a pilot screen against the NCATS LOPAC library (AID 1347410). A digest of the protocol: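 S. pombe CHP2027 (AC9-GNAS-PDE4D2) carrying PKA-repressed fbp1-GFP, incubated 18 h at 30C in EMM with LOPAC compounds at up to 57 uM. GFP gain-of-signal read by laser scanning cytometry; DMSO negative control.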
The subject of assay [10] is Zika virus NS2B-NS3 protease (unlinked). Kind of assay: Optimization of GU AMC qHTS for Zika virus inhibitors: Unlinked NS2B-NS3 protease assay (AID 1347151). Also: series mostly up to about 52 µM; nearly all actives have a fitted effect of over 80% in size. A digest of the protocol: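 Noncovalent NS2B hydrophilic domain–NS3 protease complex (25 nM final) in 10 mM Tris-HCl pH 8.0, 0.01% Tween 20; AMC substrate, room temperature 15 min (~20% conversion); fluorescence change normalized, 4-parameter Hill fit.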

Assay [11] can be described thus: Confirmatory screen NINDS Rhodamine qHTS for Zika virus inhibitors (AID 1347161). Also: potency is read from the fitted curve at half-maximal effect; nearly all actives have a fitted effect of over 60% in size. A digest of the protocol:
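Each compound, titrated, sat 15 min with 25 nM linked protease before 1.5 microM Rhodamine110 substrate went in. Fluorescence gain over the next 15 min, in pH 8.0 Tris with Tween 20, gave Hill-fitted curves.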

In assay [12] the test system is Zika virus NS2B-NS3 protease (linked). The assay can be described thus: 384 well plate NINDS AMC confirmatory qHTS for Zika virus inhibitors (AID 1347163). Also: potency is read from the fitted curve at half-maximal effect; nearly all actives have a fitted effect of over 50% in size. A digest of the protocol: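 Linked protease 5/30/60 nM final; cpds up to 1 mM final, ~15 min preinc. Substrate Ac-VKTGKR-AMC 30 microM final. RT, dark, 25 min; FI ex 355/em 460; normalized to no-enzyme/no-inhibitor ctrls.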

In assay [13] the test system is Zika virus NS2B-NS3 protease (linked construct). The assay can be described thus: 384 well plate NINDS Rhodamine confirmatory qHTS for Zika virus inhibitors (AID 1347164).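 Also: fluorescence from protease cleavage of Ac-LKRR-rhodamine 110 substrate; potency is read from the fitted curve at half-maximal effect; nearly all actives have a fitted effect of over 65% in size.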 The gist of the method:
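Linked NS2B-NS3 protease (final 5, 30 or 60 nM) preincubated ~15 minutes with compounds, then 10 microM Ac-LKRR-Rhodamine 110 added. Fluorescence (485/538 nm) read after 25 minutes at room temperature, normalized to no-enzyme and no-inhibitor controls.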

Lysine-specific demethylase 5B (Homo sapiens), sequence (Q9UGL1 whole entry, looked up): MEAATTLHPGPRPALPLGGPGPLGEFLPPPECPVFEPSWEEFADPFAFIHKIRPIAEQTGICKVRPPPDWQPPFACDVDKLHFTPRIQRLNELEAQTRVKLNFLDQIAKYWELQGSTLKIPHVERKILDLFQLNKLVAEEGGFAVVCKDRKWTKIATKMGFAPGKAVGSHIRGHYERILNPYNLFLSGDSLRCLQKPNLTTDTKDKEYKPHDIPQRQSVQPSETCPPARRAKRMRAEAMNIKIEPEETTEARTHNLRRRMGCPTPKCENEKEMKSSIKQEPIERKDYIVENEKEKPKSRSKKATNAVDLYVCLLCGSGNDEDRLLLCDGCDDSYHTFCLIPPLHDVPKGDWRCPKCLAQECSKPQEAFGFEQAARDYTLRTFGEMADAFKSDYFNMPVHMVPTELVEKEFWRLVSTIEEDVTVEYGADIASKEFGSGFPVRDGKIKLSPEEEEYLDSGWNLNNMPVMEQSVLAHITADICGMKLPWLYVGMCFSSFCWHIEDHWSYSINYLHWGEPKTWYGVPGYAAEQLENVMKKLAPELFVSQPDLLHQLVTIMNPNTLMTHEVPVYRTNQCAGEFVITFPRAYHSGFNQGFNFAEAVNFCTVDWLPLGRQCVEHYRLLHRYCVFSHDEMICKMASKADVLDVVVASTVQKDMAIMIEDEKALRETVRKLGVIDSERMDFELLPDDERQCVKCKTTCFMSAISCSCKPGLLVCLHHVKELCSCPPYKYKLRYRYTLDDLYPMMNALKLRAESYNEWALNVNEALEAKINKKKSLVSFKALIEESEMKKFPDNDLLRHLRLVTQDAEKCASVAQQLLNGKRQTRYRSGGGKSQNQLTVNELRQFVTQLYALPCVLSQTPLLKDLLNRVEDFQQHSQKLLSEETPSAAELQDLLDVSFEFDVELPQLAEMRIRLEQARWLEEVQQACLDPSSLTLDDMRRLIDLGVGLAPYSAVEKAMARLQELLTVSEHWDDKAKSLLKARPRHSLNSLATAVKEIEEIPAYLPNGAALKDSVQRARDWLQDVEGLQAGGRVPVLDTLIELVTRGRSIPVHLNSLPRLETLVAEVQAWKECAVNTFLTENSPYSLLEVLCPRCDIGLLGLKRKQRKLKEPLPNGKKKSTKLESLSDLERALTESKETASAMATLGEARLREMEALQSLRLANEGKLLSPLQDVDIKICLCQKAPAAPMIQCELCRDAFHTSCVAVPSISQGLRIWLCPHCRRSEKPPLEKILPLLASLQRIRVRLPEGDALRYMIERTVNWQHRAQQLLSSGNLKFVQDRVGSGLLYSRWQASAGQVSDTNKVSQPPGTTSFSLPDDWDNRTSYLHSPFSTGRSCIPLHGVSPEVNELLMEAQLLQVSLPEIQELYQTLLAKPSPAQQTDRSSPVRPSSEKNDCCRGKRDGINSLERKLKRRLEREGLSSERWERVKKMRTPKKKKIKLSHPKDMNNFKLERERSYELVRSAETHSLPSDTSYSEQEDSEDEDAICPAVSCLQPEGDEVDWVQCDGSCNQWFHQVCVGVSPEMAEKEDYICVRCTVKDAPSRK
Furin (Homo sapiens), sequence (P09958 whole entry, looked up): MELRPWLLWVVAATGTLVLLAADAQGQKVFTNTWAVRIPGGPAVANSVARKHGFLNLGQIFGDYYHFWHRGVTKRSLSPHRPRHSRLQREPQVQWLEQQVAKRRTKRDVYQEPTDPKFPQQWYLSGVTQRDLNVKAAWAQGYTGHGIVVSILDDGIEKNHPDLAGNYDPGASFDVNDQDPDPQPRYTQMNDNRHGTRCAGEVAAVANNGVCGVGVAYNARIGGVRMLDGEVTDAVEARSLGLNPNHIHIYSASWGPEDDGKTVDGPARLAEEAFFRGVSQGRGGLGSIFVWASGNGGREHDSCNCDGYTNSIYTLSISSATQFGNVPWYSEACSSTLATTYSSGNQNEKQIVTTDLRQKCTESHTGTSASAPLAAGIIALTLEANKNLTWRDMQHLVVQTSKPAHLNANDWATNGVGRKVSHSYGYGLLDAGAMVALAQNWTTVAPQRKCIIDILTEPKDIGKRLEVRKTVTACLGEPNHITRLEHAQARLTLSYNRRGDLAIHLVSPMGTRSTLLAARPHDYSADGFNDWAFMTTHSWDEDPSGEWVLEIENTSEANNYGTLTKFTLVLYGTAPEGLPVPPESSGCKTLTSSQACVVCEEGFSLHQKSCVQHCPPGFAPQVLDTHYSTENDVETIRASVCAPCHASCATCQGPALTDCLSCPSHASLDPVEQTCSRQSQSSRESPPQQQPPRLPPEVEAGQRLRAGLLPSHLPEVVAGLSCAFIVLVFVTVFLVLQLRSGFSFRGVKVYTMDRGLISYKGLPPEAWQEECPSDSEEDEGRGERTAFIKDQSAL

For the compound `CC(=O)NC(C)c1ccc(Oc2ccc(OC(C)C)cc2)cc1` (configuration not stated), the Potency entry in assay [1] was “inactive”.
For the compound `O=C(C1CC1)N1CC[C@@H](Cn2c(-c3ccc(-c4ccc5occc5c4)cc3)nc3cnccc32)C1`, the Potency is 15.2 µM (active) in assay [2], 24.1 µM (active) in assay [3] and 10.8 µM (active) in assay [1]. Also, in assay [4], the call was inactive.
For the compound `CCOC(=O)C1=C[C@@]2(CC)CCCN3CCc4c(n1c1ccccc41)[C@H]32`, in [1], the Potency result was “inactive”.
Same read-out and setting: the same measure for `CNC(=O)c1ccc(N2C(=S)N(c3ccc(C#N)c(C(F)(F)F)c3)C(=O)C2(C)C)cc1F`: “inactive”.
Turning to `Cc1ccc(NC(=O)c2cccc(C(C)(C)C#N)c2)cc1Nc1ccc2ncn(C)c(=O)c2c1`, the Potency entry in [1] was “inactive”.
As to `CCOC(=O)C1=C[C@]2(CC)CCCN3CCc4c(n1c1ccccc41)[C@@H]32`, the Potency result in assay [5], in assay [1] and in [7] was “inactive” each time. Also, the outcome in [6], in [8] and in assay [9] was inactive.
Regarding `N=c1nc(N2CCCCC2)cc(N)n1O`, the Potency entry in [10] and in [7] was “inactive” throughout. For the same compound, the compound was called inactive in assay [6], in assay [8] and in assay [9].
`COc1ccc2c3n(c(=NC(=O)c4cccnc4)nc2c1OC)CCN3`: the Potency result in assay [1] is “inactive”.
On the same count and under the same terms, the same measure for `O=C(O)[C@@H](c1ccc(OCc2ccc3ccccc3n2)cc1)C1CCCC1`: “inactive”.
On the same count and under the same terms, the same measure for `CCn1c(-c2nonc2N)nc2c(C#CC(C)(C)O)ncc(OC[C@H]3CCCNC3)c21`: “inactive”.
Regarding `O=C(O)COCCN1CCN(C(c2ccccc2)c2ccc(Cl)cc2)CC1` (configuration not stated), the Potency result in assay [10], in assay [1] and in assay [7] was “inactive” throughout. For the same compound, the call in [6], in assay [8] and in [9] was inactive.
Turning to `COc1ccc(C2=N[C@H](c3ccc(Cl)cc3)[C@H](c3ccc(Cl)cc3)N2C(=O)N2CCNC(=O)C2)c(OC(C)C)c1`, in [1], the Potency entry is “inactive”.
On the same count and under the same terms, as for `Cc1cc([C@@H](C)Nc2ccccc2C(=O)O)c2nc(N3CCOCC3)cc(=O)n2c1`, the entry is “inactive”.
Take `COc1ccccc1-c1cccc(-c2c(O)c3cc(C#N)c(Cl)cc3[nH]c2=O)c1`: the Potency entry in assay [2] and in assay [3] was “inactive” in each case. The Potency in assay [1] is 49.4 µM (active); in [11] it was 27.8 µM (active); in [12], 50.1 µM (active); in [13], 7.08 µM (active). Besides, the result in [4] was inactive.
